Results published in PubChem BioAssay (NCI).
Compounds without any hit were thinned out: in the full panel of roughly 83,000, 20% have a hit.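 Interpretation: 100, growth as untreated; towards 0, rising growth inhibition; 0, no net growth; 0 to -100, cell death. Compounds scoring below 10 were considered active.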 A number with no mark means an inactive call. Calls of active or inactive are those of the source.

Experiments:
Assay in all cases: NCI-60 one-dose screen, 48 h (100 = growth as untreated, 0 = no growth, -100 = all killed)
Conditions in all cases: 10 µM
HT29 colon = system: HT29 colon
SNB-75 CNS = system: SNB-75 CNS
SNB-19 CNS = system: SNB-19 CNS
U251 CNS = system: U251 CNS
PC-3 prostate = system: PC-3 prostate
SK-MEL-5 melanoma = system: SK-MEL-5 melanoma
UACC-62 melanoma = system: UACC-62 melanoma
LOX IMVI melanoma = system: LOX IMVI melanoma
SK-MEL-28 melanoma = system: SK-MEL-28 melanoma
SK-MEL-2 melanoma = system: SK-MEL-2 melanoma

| SMILES | growth (HT29 colon) | growth (SNB-75 CNS) | growth (SNB-19 CNS) | growth (U251 CNS) | growth (PC-3 prostate) | growth (SK-MEL-5 melanoma) | growth (UACC-62 melanoma) | growth (LOX IMVI melanoma) | growth (SK-MEL-28 melanoma) | growth (SK-MEL-2 melanoma) |
| --- | --- | --- | --- | --- | --- | --- | --- | --- | --- | --- |
| O=C1Nc2ccccc2C1=NC1CCCCC1 | 99.2% | 88.1% | 111% | 101% | 94% | 94.3% | 105% | 87.5% | 115% | 88.6% |
| COc1ccc(NC2=NC(C)(CO)CS2)cc1 (stereo not given) | 105% | 83.5% | 103% | 101% | 82.2% | 96.3% | 96.1% | 95.7% | 106% | 108% |
| COc1ccc(S(=O)(=O)Nc2c(/C=C\c3cc(OC)c(OC)c(OC)c3)ccc(OC)c2O)cc1 | 11.7% | 31.3% | 48.5% | 6.01% (active) | 30.5% | -17% (active) | 38.6% | 15.5% | 58.2% | 3.84% (active) |
| Nc1nccc(Nc2ccccc2)n1 | 121% | 90.9% | 116% | 104% | 102% | 107% | 105% | 109% | 116% | 117% |
| CCCCCCCCN(CCCCCCCC)CCCCCCCCCN1CCCc2cc(OC)ccc21 | 84.8% | 84.5% | 98.3% | 90.7% | 85.2% | 109% | 86.8% | 88.6% | 101% | 101% |
| CC(C)(Cl)CCC1=C(Cl)C(=O)c2ccccc2C1=O | 115% | 30.7% | 89% | 49.9% | 32.8% | -34.8% (active) | 2.45% (active) | 20.6% | 56.9% | 79.1% |
| COc1cc(Nc2ccnc(NCCNc3ccnc4cc(Cl)ccc34)n2)cc(OC)c1 | 1.76% (active) | 68.7% | 64.2% | 9.32% (active) | 46.5% | -92.8% (active) | 51.1% | -37.2% (active) | -94.9% (active) | 48.7% |
| O=[N+]([O-])c1ccc(N/N=C/c2cccc3ccccc23)nc1 | 97.1% | 93.2% | 99.2% | 93% | 90.7% | 100% | 91.4% | 97.1% | 111% | 103% |
| CCOC(=O)N1C/C(=C/c2ccc(OC)cc2)C(=O)/C(=C/c2ccc(OC)cc2)C1 | -58.4% (active) | 48.8% | 78% | 12% | 46.5% | 21.6% | 44.6% | -72.2% (active) | 58.6% | 75.1% |
| O=C(Nc1cccc(-n2cc(-c3ccncc3)c(-c3cc(O)cc(Cl)c3)n2)c1)c1ccc(N2CCOCC2)c(C(F)(F)F)c1 | 16.9% | 23.1% | 12.1% | -9.64% (active) | 19.1% | 32.2% | 10.8% | -48.7% (active) | -52.4% (active) | 22.9% |
| CCCCCCN(CCCCCC)CC(O)c1ccc2c3c(cccc13)CC2 (stereo not given) | -4.58% (active) | 120% | 82.4% | 49.5% | 51.5% | 59.7% | 65.2% | 21.4% | 71.7% | 55.8% |
| COc1cc(Cl)cc(-c2nn(-c3cccc(NC(=O)Nc4ccc(Cl)c(Cl)c4)c3)cc2-c2ccncc2)c1 | 7.39% (active) | 16.2% | 17.8% | 3.01% (active) | -5.03% (active) | 3.51% (active) | 4.38% (active) | 9.24% (active) | 23.2% | -32.1% (active) |
| N=c1c2c(-c3ccccc3)c(-c3ccccc3)n(Cc3ccccc3)c2ncn1CCCO | 0.266% (active) | 39.7% | 48.3% | 24.5% | 33.8% | -4.56% (active) | 44.2% | 13% | 49.8% | 47% |
| O=C(Nc1ccncc1)C(=O)c1cn(S(=O)(=O)c2cccc3ccccc23)c2ccccc12 | 42.7% | 76.5% | 80.5% | 80.7% | 68.5% | 68% | 63.7% | 61.5% | 95.3% | 68.2% |
| CSc1nn(-c2ccccc2)c2ncnc(Oc3ccc(C)cc3)c12 | 99.3% | 75.1% | 102% | 91.2% | 82.5% | 94.5% | 99.6% | 95% | 99.5% | 75.3% |
| C#Cc1ccc(-n2c(/C=C/c3ccc(Cl)c(F)c3)nc3ncccc3c2=O)cc1 | -53.5% (active) | -64.7% (active) | 22% | -53.9% (active) | 2.16% (active) | -97.5% (active) | -55.9% (active) | -57% (active) | -8.26% (active) | -60.2% (active) |
| O=c1[nH]c2ccc(Cl)cc2c2ccccc12 | 70.3% | 33.2% | 65.9% | 65.9% | 92.8% | 70.6% | 88.3% | 98.5% | 94.6% | 107% |
| COc1ccc(-c2cc(/C=C3\C(=O)Nc4ccc(OC)cc43)[nH]n2)cc1 | 3.87% (active) | -18.7% (active) | 62.1% | 37.8% | 15.8% | 31% | 39.4% | 40.3% | 57% | 23.4% |
| CS(=O)(=O)Nc1ccc(Nc2c3ccccc3nc3cc([N+](=O)[O-])ccc23)cc1 | 11.8% | 41.3% | 43.3% | 21% | 44.4% | 13.5% | 32.2% | -27.1% (active) | 43.4% | 23.3% |
| Fc1cc(C(F)(F)F)ccc1-c1cncnc1NC1CCCCCC1 | 110% | 80.3% | 94.2% | 79.9% | 87.1% | 92.2% | 78.9% | 98.3% | 111% | 98.8% |
| Cn1c([N+](=O)[O-])cnc1/C=C1\Oc2ccccc2C1=O | -23.7% (active) | 43.8% | -17.3% (active) | -12.6% (active) | -21.4% (active) | -94.1% (active) | -90% (active) | -50.2% (active) | -25.9% (active) | -53.3% (active) |
| O=C(C[P+](c1ccccc1)(c1ccccc1)c1ccccc1)C[P+](c1ccccc1)(c1ccccc1)c1ccccc1 | -77.3% (active) | -22.6% (active) | 20.3% | -91.8% (active) | -77.7% (active) | -88.9% (active) | -79.6% (active) | -87.2% (active) | -42% (active) | -79.8% (active) |
| Cc1ccc(Nc2cc(C)nc(NCCCNc3ccnc4cc(Cl)ccc34)n2)cc1 | -87.2% (active) | -98.5% (active) | -24.9% (active) | -99.2% (active) | -38.4% (active) | -100% (active) | -92.9% (active) | -82.7% (active) | -100% (active) | -97% (active) |
| Nc1ccc2cc(S(=O)(=O)O)cc(O)c2c1N=Nc1ccc(F)cc1 | 107% | 123% | 104% | 115% | 91.5% | 108% | 96% | 93.5% | 132% | 101% |
| Fc1ccc2nc(-c3nc(-c4ccccc4)n4ccccc34)[nH]c2c1 | -52.6% (active) | -44.1% (active) | -36.5% (active) | -67% (active) | -71% (active) | 4% (active) | 3.95% (active) | 15.2% | -9.19% (active) | -30.3% (active) |
| Nc1c(C(=O)Nc2cccc(Br)c2)sc2nc3c(cc12)C(O)CCC3 (stereo not given) | 5.13% (active) | 31.2% | 62.2% | 19.3% | 23% | 31.6% | 48.9% | 46.2% | 63.2% | 58.7% |
| Nc1c(C(=O)Nc2cccc3ccccc23)sc2nc3c(cc12)C(=O)CCC3 | 8.98% (active) | 20.7% | 55.3% | 15.2% | 22.6% | 12.2% | 43.2% | 29.7% | 42.8% | 35.5% |
| COc1ccc(NC(=O)CSc2nc3ccccc3c(=O)n2CCc2ccccc2)cc1 | 110% | 28.7% | 59.4% | 71.4% | 106% | 86.6% | 89.8% | 92.9% | 91.6% | 121% |
